# Data as given in PubChem BioAssay AID1159580 (chemical genetic matrix, 2015).
# In all, about 5,500 compounds went through this assay and about 2,000 (36%) were called active. Inconclusive results (about 18%) are left out. Some of the results follow. A number with no mark means an inactive call. Cut-off read from the data, not from the text of the source: active = normalized growth mostly below about 0.91 (no sharp cut-off); inconclusive = no clear call, values can overlap the other calls; inactive = mostly above about 0.92.
# Experiment: chemical genetic growth profiling, strain panel (AID 1159580);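 note: tested at 20 µM; growth read once vehicle control cultures reached saturation at 30 °C; 1 = growth at the plate median or of vehicle wells; lower values mean less growth of the strain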
# Settings: growth OD
# [1] = S. cerevisiae deletion strains, locus YDR150W, strain NUM1, active compounds read low
# [2] = S. cerevisiae deletion strains, locus YPL055C, strain LGE1, active compounds read low
# [3] = S. cerevisiae deletion strains, locus YDL101C, strain DUN1, active compounds read low
# [4] = S. cerevisiae deletion strains, locus YHR030C, strain SLT2, active compounds read low
smiles,measurement,setting,value
CC(=O)Oc1cc(C(C)C)c(OCCN(C)C)cc1C,normalized growth,"S. cerevisiae deletion strains, locus YAL040C, strain CLN3, active compounds read low",1.01
same,normalized growth,"S. cerevisiae deletion strains, locus YCL061C, strain MRC1 (second series), active compounds read low",1.01
same,normalized growth,[1],1
same,normalized growth,"S. cerevisiae deletion strains, locus YDR363W, strain ESC2, active compounds read low",1.01
same,normalized growth,"S. cerevisiae deletion strains, locus YER002W, strain NOP16, active compounds read low",1.03
same,normalized growth,"S. cerevisiae deletion strains, locus YNL175C, strain NOP13, active compounds read low",1.01
same,normalized growth,"S. cerevisiae deletion strains, locus YNL197C, strain WHI3, active compounds read low",1.01
same,normalized growth,"S. cerevisiae deletion strains, locus YNL224C, strain SQS1, active compounds read low",1
same,normalized growth,"S. cerevisiae deletion strains, locus YOR083W, strain WHI5 (second series), active compounds read low",1.01
same,normalized growth,[2],1.01
CCC(C)Cn1c(Sc2ncc([N+](=O)[O-])s2)n[nH]c1=O (stereo not given),normalized growth,"S. cerevisiae deletion strains, locus YAR019C, strain CDC15, active compounds read low",0.853 (active)
same,normalized growth,"S. cerevisiae deletion strains, locus YBL105C, strain PKC1, active compounds read low",0.893 (active)
same,normalized growth,"S. cerevisiae deletion strains, locus YBR135W, strain CKS1, active compounds read low",0.867 (active)
same,normalized growth,"S. cerevisiae deletion strains, locus YBR136W, strain MEC1, active compounds read low",0.888 (active)
same,normalized growth,"S. cerevisiae deletion strains, locus YBR160W, strain CDC28, active compounds read low",0.894 (active)
same,normalized growth,"S. cerevisiae deletion strains, locus YDL017W, strain CDC7, active compounds read low",0.895 (active)
same,normalized growth,"S. cerevisiae deletion strains, locus YDL028C, strain MPS1, active compounds read low",0.895
same,normalized growth,[3],0.932
same,normalized growth,"S. cerevisiae deletion strains, locus YDL108W, strain KIN28, active compounds read low",0.878 (active)
same,normalized growth,"S. cerevisiae deletion strains, locus YDL132W, strain cdc53, active compounds read low",0.849 (active)
same,normalized growth,"S. cerevisiae deletion strains, locus YDL214C, strain PRR2, active compounds read low",0.794
same,normalized growth,"S. cerevisiae deletion strains, locus YDR052C, strain DBF4, active compounds read low",0.93
same,normalized growth,"S. cerevisiae deletion strains, locus YDR054C, strain cdc34, active compounds read low",0.825 (active)
same,normalized growth,"S. cerevisiae deletion strains, locus YDR226W, strain ADK1, active compounds read low",0.884 (active)
same,normalized growth,"S. cerevisiae deletion strains, locus YDR477W, strain SNF1, active compounds read low",0.711
same,normalized growth,"S. cerevisiae deletion strains, locus YER123W, strain YCK3, active compounds read low",0.649
same,normalized growth,"S. cerevisiae deletion strains, locus YER133W, strain GLC7, active compounds read low",0.69 (active)
same,normalized growth,"S. cerevisiae deletion strains, locus YFL009W, strain cdc4, active compounds read low",0.844 (active)
same,normalized growth,"S. cerevisiae deletion strains, locus YFL029C, strain CAK1, active compounds read low",0.848 (active)
same,normalized growth,"S. cerevisiae deletion strains, locus YFR003C, strain YPI1, active compounds read low",0.901 (active)
same,normalized growth,"S. cerevisiae deletion strains, locus YFR019W, strain FAB1, active compounds read low",0.838
same,normalized growth,"S. cerevisiae deletion strains, locus YFR028C, strain CDC14, active compounds read low",0.888 (active)
same,normalized growth,"S. cerevisiae deletion strains, locus YGR040W, strain KSS1, active compounds read low",0.751
same,normalized growth,"S. cerevisiae deletion strains, locus YGR052W, strain FMP48, active compounds read low",0.776
same,normalized growth,"S. cerevisiae deletion strains, locus YGR092W, strain DBF2, active compounds read low",0.469 (active)
same,normalized growth,[4],0.772 (active)
same,normalized growth,"S. cerevisiae deletion strains, locus YHR079C, strain IRE1, active compounds read low",0.657
same,normalized growth,"S. cerevisiae deletion strains, locus YHR082C, strain KSP1, active compounds read low",0.926
same,normalized growth,"S. cerevisiae deletion strains, locus YHR205W, strain SCH9, active compounds read low",0.806
same,normalized growth,"S. cerevisiae deletion strains, locus YIL147C, strain SLN1, active compounds read low",0.896
same,normalized growth,"S. cerevisiae deletion strains, locus YJL095W, strain BCK1, active compounds read low",0.651
same,normalized growth,"S. cerevisiae deletion strains, locus YJL128C, strain PBS2, active compounds read low",0.938
same,normalized growth,"S. cerevisiae deletion strains, locus YJL157C, strain FAR1, active compounds read low",0.763
same,normalized growth,"S. cerevisiae deletion strains, locus YJR016C, strain ILV3, active compounds read low",0.877 (active)
same,normalized growth,"S. cerevisiae deletion strains, locus YJR066W, strain TOR1 (second series), active compounds read low",0.492 (active)
same,normalized growth,"S. cerevisiae deletion strains, locus YJR066W, strain TOR1, active compounds read low",0.778
same,normalized growth,"S. cerevisiae deletion strains, locus YKL048C, strain ELM1, active compounds read low",0.963
same,normalized growth,"S. cerevisiae deletion strains, locus YKL067W, strain YNK1, active compounds read low",0.792
same,normalized growth,"S. cerevisiae deletion strains, locus YKL101W, strain HSL1, active compounds read low",0.838
same,normalized growth,"S. cerevisiae deletion strains, locus YKL193C, strain SDS22, active compounds read low",0.849 (active)
same,normalized growth,"S. cerevisiae deletion strains, locus YKL203C, strain TOR2, active compounds read low",0.795
same,normalized growth,"S. cerevisiae deletion strains, locus YLR113W, strain HOG1, active compounds read low",0.598 (active)
same,normalized growth,"S. cerevisiae deletion strains, locus YLR133W, strain CKI1, active compounds read low",0.805
same,normalized growth,"S. cerevisiae deletion strains, locus YLR403W, strain SFP1, active compounds read low",0.56 (active)
same,normalized growth,"S. cerevisiae deletion strains, locus YML070W, strain DAK1, active compounds read low",0.759
same,normalized growth,"S. cerevisiae deletion strains, locus YMR001C, strain CDC5, active compounds read low",0.88 (active)
same,normalized growth,"S. cerevisiae deletion strains, locus YMR205C, strain PFK2 (second series), active compounds read low",0.844
same,normalized growth,"S. cerevisiae deletion strains, locus YMR277W, strain FCP1, active compounds read low",0.846 (active)
same,normalized growth,"S. cerevisiae deletion strains, locus YNL006W, strain LST8, active compounds read low",0.894 (active)
same,normalized growth,"S. cerevisiae deletion strains, locus YNL020C, strain ARK1, active compounds read low",0.826
same,normalized growth,"S. cerevisiae deletion strains, locus YNL161W, strain CBK1, active compounds read low",0.875 (active)
same,normalized growth,"S. cerevisiae deletion strains, locus YNL183C, strain NPR1, active compounds read low",0.652
same,normalized growth,"S. cerevisiae deletion strains, locus YNL207W, strain RIO2, active compounds read low",0.867 (active)
same,normalized growth,"S. cerevisiae deletion strains, locus YNL222W, strain SSU72, active compounds read low",0.865 (active)
same,normalized growth,"S. cerevisiae deletion strains, locus YNL307C, strain MCK1 (second series), active compounds read low",0.714
same,normalized growth,"S. cerevisiae deletion strains, locus YOL078W, strain AVO1, active compounds read low",0.856 (active)
same,normalized growth,"S. cerevisiae deletion strains, locus YOL136C, strain PFK27, active compounds read low",0.766
same,normalized growth,"S. cerevisiae deletion strains, locus YOR061W, strain CKA2, active compounds read low",0.85
same,normalized growth,"S. cerevisiae deletion strains, locus YOR119C, strain RIO1, active compounds read low",0.735
same,normalized growth,"S. cerevisiae deletion strains, locus YOR231W, strain MKK1, active compounds read low",0.722
same,normalized growth,"S. cerevisiae deletion strains, locus YOR329C, strain SCD5, active compounds read low",0.908
same,normalized growth,"S. cerevisiae deletion strains, locus YPL031C, strain PHO85, active compounds read low",0.674
same,normalized growth,"S. cerevisiae deletion strains, locus YPL153C, strain RAD53, active compounds read low",0.657 (active)
same,normalized growth,"S. cerevisiae deletion strains, locus YPL204W, strain HRR25, active compounds read low",0.683
same,normalized growth,"S. cerevisiae deletion strains, locus YPL209C, strain IPL1, active compounds read low",0.891 (active)
same,normalized growth,"S. cerevisiae deletion strains, locus YPL256C, strain CLN2, active compounds read low",0.695 (active)
same,normalized growth,"S. cerevisiae deletion strains, locus YPR025C, strain CCL1, active compounds read low",0.888 (active)
same,normalized growth,"S. cerevisiae deletion strains, locus YPR106W, strain ISR1, active compounds read low",0.943
same,normalized growth,"S. cerevisiae deletion strains, locus YPR111W, strain DBF20, active compounds read low",0.938
same,normalized growth,"S. cerevisiae deletion strains, strain NNK1, active compounds read low",0.932
same,normalized growth,"S. cerevisiae deletion strains, strain TSCII, active compounds read low",0.85 (active)
C=CCn1c(Sc2ncc([N+](=O)[O-])s2)n[nH]c1=O,normalized growth,"S. cerevisiae deletion strains, locus YAL013W, strain DEP1, active compounds read low",0.926 (active)
same,normalized growth,"S. cerevisiae deletion strains, locus YBR229C, strain ROT2, active compounds read low",0.913 (active)
same,normalized growth,[3],0.932
same,normalized growth,[1],0.929
same,normalized growth,"S. cerevisiae deletion strains, locus YEL061C, strain CIN8, active compounds read low",0.858 (active)
same,normalized growth,"S. cerevisiae deletion strains, locus YGR078C, strain PAC10, active compounds read low",0.944
same,normalized growth,"S. cerevisiae deletion strains, locus YGR229C, strain SMI1, active compounds read low",0.984
same,normalized growth,[4],0.775
same,normalized growth,"S. cerevisiae deletion strains, locus YHR087W, strain rtc3, active compounds read low",0.968
same,normalized growth,"S. cerevisiae deletion strains, locus YJL187C, strain SWE1, active compounds read low",0.948
same,normalized growth,"S. cerevisiae deletion strains, locus YJR043C, strain POL32, active compounds read low",0.968
same,normalized growth,"S. cerevisiae deletion strains, locus YJR075W, strain HOC1, active compounds read low",1
same,normalized growth,"S. cerevisiae deletion strains, locus YLR039C, strain RIC1, active compounds read low",0.8
same,normalized growth,"S. cerevisiae deletion strains, locus YLR058C, strain SHM2 (second series), active compounds read low",0.962
same,normalized growth,"S. cerevisiae deletion strains, locus YLR085C, strain ARP6, active compounds read low",0.359 (active)
same,normalized growth,"S. cerevisiae deletion strains, locus YLR262C, strain YPT6, active compounds read low",0.992
same,normalized growth,"S. cerevisiae deletion strains, locus YML094W, strain GIM5, active compounds read low",0.813 (active)
same,normalized growth,"S. cerevisiae deletion strains, locus YMR219W, strain ESC1, active compounds read low",0.975
same,normalized growth,"S. cerevisiae deletion strains, locus YMR263W, strain SAP30, active compounds read low",0.938
same,normalized growth,"S. cerevisiae deletion strains, locus YMR307W, strain GAS1, active compounds read low",0.973
same,normalized growth,"S. cerevisiae deletion strains, locus YNL153C, strain GIM3, active compounds read low",0.815 (active)
same,normalized growth,"S. cerevisiae deletion strains, locus YNL298W, strain CLA4 (second series), active compounds read low",0.675 (active)
same,normalized growth,"S. cerevisiae deletion strains, locus YNL322C, strain KRE1, active compounds read low",0.996
same,normalized growth,"S. cerevisiae deletion strains, locus YNR030W, strain Alg12, active compounds read low",0.833 (active)
same,normalized growth,"S. cerevisiae deletion strains, locus YOL006C, strain TOP1, active compounds read low",0.219 (active)
same,normalized growth,[2],0.829
same,normalized growth,"S. cerevisiae deletion strains, locus YPL241C, strain CIN2, active compounds read low",0.582 (active)
same,normalized growth,"S. cerevisiae deletion strains, locus YPR135W, strain CTF4, active compounds read low",0.488 (active)
same,normalized growth,"S. cerevisiae strains, strain wild type, active compounds read low",0.893 (active)
